# From PubChem BioAssay (EPA / NIEHS)
# Values joined by “and” are separate entries in the source; they are usually repeats but may differ in a detail not shown here. Equal values may be shown once. Inconclusive results are not listed. Active and inactive are the calls of the source. Rule for the calls, unless noted: active = hit-call score of the fitted dose curve at least 0.9, where 1 is the maximum; inactive = score below 0.9.
# Assays:
# [1] = CCTE_Shafer_MEA_acute_cross_correlation_HWHM: CCTE's Neural Acute Assay for Cross Correlation at Half Width at Half Maximum, Shafer Lab (AID 2284026);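 note: percent change per well from pre-dose baseline in spike cross-correlogram half width; hits are a decrease in cross-correlogram half width relative to DMSO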;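 for outcome: spontaneous network firing of rat primary cortical neurons on multiwell microelectrode arrays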
# Procedure, shortened: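 Per-well percent change in cross-correlogram half width at half maximum, derived from 40-min recordings before and after compound (0.03-40 uM) at 37 C. Cultures were rat cortical neurons, DIV 13 or 15, with adaptive spike detection at 8x rms.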
# [2] = read-out: Monokine induced gamma interferon (MIG), CXCL9 (gene 4283); assay: BSK_KF3CT_MIG: BioMAP Diversity Plus: KF3CT Assay for Monokine induced gamma interferon (MIG) Biomarker Activity (AID 2284248); conditions: primary human keratinocytes with fibroblasts
# Procedure, shortened: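 Parallel cultures were stained with SRB (560 nm) to check cytotoxicity. MIG was quantified by ELISA in a primary human skin keratinocyte/fibroblast co-culture 24 h post-dosing, with gain of signal fitted relative to DMSO.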
# [3] = read-out: Plasminogen activator inhibitor-1 (PAI1), SERPINE1 (gene 5054); assay: BSK_KF3CT_PAI1: BioMAP Diversity Plus: KF3CT Assay for Plasminogen activator inhibitor-1 (PAI1) Biomarker Activity (AID 2284252); conditions: primary human keratinocytes with fibroblasts
# Procedure, shortened: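 Cells (human keratinocytes co-cultured with foreskin fibroblasts) are exposed to test chemical for 24 h. PAI-1 is then measured by ELISA and analysed for signal gain against DMSO.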
# [4] = read-out: Interleukin-8 (IL8), CXCL8 (gene 3576); assay: BSK_KF3CT_IL8: BioMAP Diversity Plus: KF3CT Assay for Interleukin-8 (IL8) Biomarker Activity (AID 2284254); conditions: primary human keratinocytes with fibroblasts
# Procedure, shortened: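 IL-8 by ELISA in primary human skin co-culture (keratinocytes plus fibroblasts) 24 h post-dose, DMSO as baseline. Cytotoxicity assessed in parallel by sulforhodamine B total-protein staining.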
# [5] = read-out: Interferon-inducible T-cell alpha chemoattractant (ITAC), CXCL11 (gene 6373); assay: BSK_BE3C_ITAC: BioMAP Diversity Plus: BE3C Assay for Interferon-inducible T-cell alpha chemoattractant (ITAC) Biomarker Activity (AID 2284279); conditions: primary human bronchial epithelial cells
# Procedure, shortened: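 ELISA for I-TAC in primary human bronchial epithelial cultures 24 h post-treatment, fitted relative to DMSO baseline in positive direction. Cytotoxicity checked in parallel cultures by sulforhodamine B protein staining.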
# [6] = read-out: Interleukin-8 (IL8), CXCL8 (gene 3576); assay: BSK_BE3C_IL8: BioMAP Diversity Plus: BE3C Assay for Interleukin-8 (IL8) Biomarker Activity (AID 2284280); conditions: primary human bronchial epithelial cells
# Procedure, shortened: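 Dose human bronchial epithelial cells with chemical; incubate 24 h; quantify IL-8 by ELISA; fit response upward versus DMSO controls.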
# [7] = read-out: Plasminogen activator inhibitor-1 (PAI1), SERPINE1 (gene 5054); assay: BSK_CASM3C_PAI1: BioMAP Diversity Plus: CASM3C Assay for Plasminogen activator inhibitor-1 (PAI1) Biomarker Activity (AID 2284284); conditions: primary human coronary artery smooth muscle cells;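 note: PAI-1 protein level measured by ELISA 24 h after dosing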
# [8] = read-out: Intercellular Adhesion Molecule 1 (ICAM1), ICAM1 (gene 3383); assay: BSK_hDFCGF_ICAM1: BioMAP Diversity Plus: hDFCGF Assay for Intercellular Adhesion Molecule 1 (ICAM1) Biomarker Activity (AID 2284287); conditions: primary human foreskin fibroblasts
# Procedure, shortened: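 ICAM-1 ELISA readout 24 h after dosing, DMSO as baseline, in human dermal foreskin fibroblast cultures. Cytotoxicity checked in parallel wells by SRB staining (0.1% SRB, 10% TCA fixation, 560 nm).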
# CD69, CD69 (gene 969) = assay: BSK_LPS_CD69: BioMAP Diversity Plus: LPS Assay for CD69 Biomarker Activity (AID 2284303); conditions: primary human HUVEC with PBMC
# Procedure, shortened: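 CD69 surface levels were read by ELISA after 24 h chemical treatment of an LPS-stimulated HUVEC plus PBMC co-culture; positive-direction fit against DMSO vehicle.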
# [9] = molecular target: mouse Estrogen Receptor alpha (Era), Esr1 (gene 13982) (UniProt P19785); assay: NVS_NR_mERa: NovaScreen (NVS) Nuclear Receptor Binding Assay for mouse Estrogen Receptor alpha (Era) (AID 2283378; active = hit-call score of the fitted dose curve at least 0.9, where 1 is the maximum;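 note: hit means loss of bound radioligand signal relative to DMSO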)
# Procedure, shortened: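 Filter radiodetection of radioligand displacement from extracted receptor protein, measured 18 h post-dose. Single 25 uM concentration in duplicate initially, with concentration-series follow-up. Binding loss fitted relative to DMSO.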
# [10] = molecular target: Estrogen receptor beta (Homo sapiens) (UniProt Q92731); assay: OT_ER_ERbERb_0480: Odyssey Thera (OT) 8-hour HEK293T Protein-Complementation Assay for Estrogen Receptor-beta/-beta Homodimer (AID 2283357; active = hit-call score of the fitted dose curve at least 0.9, where 1 is the maximum;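 note: active means signal gain over DMSO baseline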)
# Procedure, shortened: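 Homodimerization of ER-beta LBD measured by protein-fragment complementation in HEK293T; 8 h dosing; fixed, Draq5 counterstain; fluorescence intensity gain over DMSO baseline, positive fitting direction; laser scanning cytometry.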
# [11] = molecular target: Estrogen receptor beta (Homo sapiens) (UniProt Q92731); assay: OT_ER_ERbERb_1440: Odyssey Thera (OT) 24-hour HEK293T Protein-Complementation Assay for Estrogen Receptor-beta/-beta Homodimer (AID 2283380; active = hit-call score of the fitted dose curve at least 0.9, where 1 is the maximum;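 note: scored as signal increase over DMSO baseline for both agonists and antagonists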)
# Procedure, shortened: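 HEK293T cells stably expressing ER beta LBD (aa 310-547) homodimer fragment-complementation reporter, dosed 24 h. Cells formaldehyde-fixed, Draq5-stained; gain in nuclear (agonist) or nuclear plus cytoplasmic (antagonist) fluorescence versus DMSO read by laser scanning cytometry.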
# [12] = molecular target: Retinoic acid receptor RXR-alpha (Homo sapiens) (UniProt P19793); assay: OT_NURR1_NURR1RXRa_1440: Odyssey Thera (OT) 24-hour HEK293T Protein Complementation Assay for Nurr1/retinoid X receptor (RXR) (AID 2283386; active = hit-call score of the fitted dose curve at least 0.9, where 1 is the maximum)
# Procedure, shortened: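 Steps: fragment-tagged Nurr1 and RXRα expressed in HEK293T; compounds added; after 24 h, complemented reporter quantified by fluorescence intensity; signal increase over DMSO fitted as the single endpoint.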
# [13] = molecular target: Peroxisome proliferator-activated receptor gamma (Homo sapiens) (UniProt P37231); assay: OT_PPARg_PPARgSRC1_0480: Odyssey Thera (OT) 8-hour Protein-Complementation Assay for Peroxisome Proliferator-activated Receptor Gamma / SRC-1 Co-activator (AID 2283387; active = hit-call score of the fitted dose curve at least 0.9, where 1 is the maximum;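 note: nuclear to cytoplasmic split Venus YFP fluorescence ratio reporting PPARg SRC-1 interaction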)
# Procedure, shortened: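 HEK293T transiently transfected with PPARg and SRC-1 fused to Venus YFP fragments, compounds 8 h at 37C. Fixed, Draq5-stained cells imaged; nuclear/cytoplasmic 488 nm fluorescence ratio over at least 350 cells per image; gain fitted versus DMSO.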
# [14] = ACEA_AR_agonist_AUC_viability: ACEA Biosciences xCELLigence Real-Time Cell Analysis on Androgen Receptor Agonism for Viability (AID 2283775; active = hit-call score of the fitted dose curve at least 0.9, where 1 is the maximum)
# Procedure, shortened: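 22Rv1 cells; impedance growth kinetics; 8-pt 1:4 dilutions from 100 uM top final, ≤0.5% DMSO; n = 2; 80 h read; AUC viability, loss-of-signal vs DMSO.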
# [15] = ACEA_AR_antagonist_AUC_viability: ACEA Biosciences xCELLigence Real-Time Cell Analysis on Androgen Receptor Antagonism for Viability (AID 2283776; active = hit-call score of the fitted dose curve at least 0.9, where 1 is the maximum;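 note: area under impedance growth curve at 80 h after dosing as viability; hits lower the growth signal relative to DMSO meaning cytotoxicity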)
# Procedure, shortened: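 22Rv1 human prostate cancer cells were seeded on electrode plates, monitored overnight, then exposed to eight 1:4 dilutions from 100 uM final. Impedance-based growth kinetics at 80 h gave an AUC viability endpoint normalized to DMSO.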
# [16] = CCTE_Harrill_HTTr_CellCount_MCF7: CCTE's Cell Proliferation Assessment for the High-Throughput Transcriptomics (HTTr) Platform, Harrill Lab (AID 2284012; active = hit-call score of the fitted dose curve at least 0.9, where 1 is the maximum;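 note: cells exposed to compound for six hours; intended direction is loss of nuclei count meaning fewer cells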)
# Procedure, shortened: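 Cell count served as viability reporter: loss of Hoechst-stained nuclei, counted by high content imaging, marks decreased growth or survival. Exposure was 6 h in MCF-7 cells across eight concentrations, with DMSO as baseline.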
# [17] = ATG_ERE_CIS: Attagene CIS-FACTORIAL HepG2 Assay for Estrogen Response Element (ERE) (AID 2282940); conditions: HepG2 ERE cis-reporter, Attagene RNA transcript; actives raise or lower the signal
# Procedure, shortened: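 Measuring endogenous transcription factor output, the assay doses transfected HepG2 cells for 24 hours and quantifies reporter transcripts by fluorescent RT-PCR and capillary electrophoresis, with DMSO as baseline.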
# [18] = CCTE_Shafer_MEA_acute_LDH: CCTE's Lactate Dehydrogenase Assay for Cytotoxicity in the Neural Acute Assay, Shafer Lab (AID 2284086; active = hit-call score of the fitted dose curve at least 0.9, where 1 is the maximum;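 note: active means LDH release rises above DMSO vehicle level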)
# Procedure, shortened: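 Medium collected from MEA wells of primary rat cortical cultures (DIV 13 or 15) immediately after 40 min chemical exposure is assayed spectrophotometrically for lactate dehydrogenase activity. Endpoint fitted in positive direction versus DMSO.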
# [19] = ATG_GAL4_TRANS: Attagene TRANS-FACTORIAL HepG2 Assay for GAL4 (Internal Marker) (AID 2282976; active = hit-call score of the fitted dose curve at least 0.9, where 1 is the maximum); conditions: HepG2 Attagene TRANS GAL4 internal marker reporter
# Procedure, shortened: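 In transfected human HepG2 liver cells dosed 24 h, GAL4 reporter mRNA serves as a baseline marker. Detection by RT-PCR with fluorescent capillary electrophoresis, activity fitted upward relative to DMSO.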
# Sequence of mouse Estrogen Receptor alpha (Era), Esr1 (gene 13982) (P19785 whole entry, looked up): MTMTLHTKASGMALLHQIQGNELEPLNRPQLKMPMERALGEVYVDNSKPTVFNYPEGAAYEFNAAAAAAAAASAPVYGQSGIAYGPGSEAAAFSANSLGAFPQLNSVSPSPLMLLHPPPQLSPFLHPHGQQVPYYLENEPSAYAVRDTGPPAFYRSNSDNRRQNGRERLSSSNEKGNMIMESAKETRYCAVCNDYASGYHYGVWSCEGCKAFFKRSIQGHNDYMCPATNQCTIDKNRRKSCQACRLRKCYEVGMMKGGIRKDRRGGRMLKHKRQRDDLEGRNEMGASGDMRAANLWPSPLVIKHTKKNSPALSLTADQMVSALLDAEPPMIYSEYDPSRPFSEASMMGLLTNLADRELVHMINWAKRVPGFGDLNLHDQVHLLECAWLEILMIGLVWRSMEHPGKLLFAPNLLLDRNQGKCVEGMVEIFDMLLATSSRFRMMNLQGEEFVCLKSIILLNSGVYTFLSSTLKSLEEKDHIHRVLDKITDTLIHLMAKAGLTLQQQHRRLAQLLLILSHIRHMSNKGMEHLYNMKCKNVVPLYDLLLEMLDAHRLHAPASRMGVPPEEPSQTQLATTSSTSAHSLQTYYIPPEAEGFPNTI
# Sequence of Estrogen receptor beta (Homo sapiens) (Q92731 whole entry, looked up, the tested form may be a part): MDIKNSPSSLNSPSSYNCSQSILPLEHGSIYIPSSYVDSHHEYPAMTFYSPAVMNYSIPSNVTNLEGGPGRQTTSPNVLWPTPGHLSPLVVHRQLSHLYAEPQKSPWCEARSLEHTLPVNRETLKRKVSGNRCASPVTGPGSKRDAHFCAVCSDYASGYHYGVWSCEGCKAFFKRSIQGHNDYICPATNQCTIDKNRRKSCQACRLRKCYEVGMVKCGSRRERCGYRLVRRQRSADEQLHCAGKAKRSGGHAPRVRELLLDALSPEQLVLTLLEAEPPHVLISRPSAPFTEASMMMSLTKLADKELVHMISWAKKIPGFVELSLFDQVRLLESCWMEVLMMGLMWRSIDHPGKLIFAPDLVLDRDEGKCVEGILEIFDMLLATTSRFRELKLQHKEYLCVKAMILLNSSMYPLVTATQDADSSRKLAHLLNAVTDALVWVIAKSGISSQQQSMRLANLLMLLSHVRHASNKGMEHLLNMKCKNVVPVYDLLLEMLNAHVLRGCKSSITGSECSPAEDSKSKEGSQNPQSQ
# Sequence of Retinoic acid receptor RXR-alpha (Homo sapiens) (P19793 whole entry, looked up, the tested form may be a part): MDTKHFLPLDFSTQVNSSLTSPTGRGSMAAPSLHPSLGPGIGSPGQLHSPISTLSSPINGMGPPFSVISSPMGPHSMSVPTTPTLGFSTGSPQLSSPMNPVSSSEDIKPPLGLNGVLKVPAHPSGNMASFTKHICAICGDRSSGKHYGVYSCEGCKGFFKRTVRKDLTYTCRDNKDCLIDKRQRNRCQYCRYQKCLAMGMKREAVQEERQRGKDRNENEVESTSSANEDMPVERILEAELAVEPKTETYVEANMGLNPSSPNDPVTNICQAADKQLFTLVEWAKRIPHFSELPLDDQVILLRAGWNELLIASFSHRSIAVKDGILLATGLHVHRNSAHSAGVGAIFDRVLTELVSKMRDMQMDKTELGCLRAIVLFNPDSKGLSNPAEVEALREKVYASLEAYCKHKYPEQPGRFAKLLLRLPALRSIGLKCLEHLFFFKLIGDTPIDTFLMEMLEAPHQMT
# Sequence of Peroxisome proliferator-activated receptor gamma (Homo sapiens) (P37231 whole entry, looked up, the tested form may be a part): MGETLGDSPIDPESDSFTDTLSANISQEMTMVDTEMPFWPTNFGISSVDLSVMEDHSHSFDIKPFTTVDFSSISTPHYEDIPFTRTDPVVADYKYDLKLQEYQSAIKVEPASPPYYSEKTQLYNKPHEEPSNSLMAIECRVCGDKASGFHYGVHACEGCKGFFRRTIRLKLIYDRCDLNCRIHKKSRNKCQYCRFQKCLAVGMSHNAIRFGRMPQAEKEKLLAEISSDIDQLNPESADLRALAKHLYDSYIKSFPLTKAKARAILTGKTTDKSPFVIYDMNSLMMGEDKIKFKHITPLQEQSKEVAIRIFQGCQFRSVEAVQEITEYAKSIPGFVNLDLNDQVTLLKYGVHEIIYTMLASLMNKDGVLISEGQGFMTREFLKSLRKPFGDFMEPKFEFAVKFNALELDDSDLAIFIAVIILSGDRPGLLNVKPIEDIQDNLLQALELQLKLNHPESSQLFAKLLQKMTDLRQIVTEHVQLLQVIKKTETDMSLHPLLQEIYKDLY
compound,measurement,setting,value
COc1ccccc1Oc1c(NS(=O)(=O)c2ccc(C(C)(C)C)cc2)nc(-c2ncccn2)nc1OCCO,outcome,[1],inactive
same,outcome,[2],inactive
same,outcome,[3],inactive
same,outcome,[4],inactive
same,outcome,[5],inactive
same,outcome,[6],inactive
same,outcome,[7],inactive
same,outcome,[8],inactive
same,outcome,"CD69, CD69 (gene 969)",inactive
OC(C(F)(F)F)(C(F)(F)F)C(O)(C(F)(F)F)C(F)(F)F,AC50,[2],45.2 µM (active) and 54.8 µM (active)
same,AC50,[3],36.1 µM (active) and 25.2 µM (active)
same,outcome,[4],inactive
same,AC50,[5],47.3 µM (active) and 46.1 µM (active)
same,AC50,[6],12.3 µM (active) and 11.5 µM (active)
same,outcome,[7],inactive
same,outcome,[8],inactive
same,AC50,"CD69, CD69 (gene 969)",12.9 µM (active) and 9.36 µM (active)
CC(C)(C)C(=O)C(=O)O,outcome,[9],inactive
O=C(Oc1ccccc1)c1ccccc1,outcome,[10],inactive
same,outcome,[11],inactive
same,outcome,[12],inactive
same,outcome,[13],inactive
same,outcome,[14],inactive
same,outcome,[15],inactive
same,outcome,[16],inactive
C=C(C)C(=O)OCCCCCC,outcome,[17],inactive
O=[N+]([O-])c1cc(S(=O)(=O)Nc2ccccc2)ccc1Nc1ccccc1,AC50,[1],20.9 µM (active)
same,outcome,[18],inactive
same,AC50,[2],33.7 µM (active) and 31.5 µM (active)
same,AC50,[3],25.9 µM (active) and 16.2 µM (active)
same,AC50,[4],15.3 µM (active) and 10.8 µM (active)
same,AC50,[5],28.7 µM (active) and 29.5 µM (active)
same,AC50,[6],20 µM (active) and 7.26 µM (active)
same,outcome,[7],inactive
same,AC50,[8],31 µM (active) and 36.6 µM (active)
same,AC50,"CD69, CD69 (gene 969)",13.2 µM (active) and 10.7 µM (active)
O=C(O)/C=C\C(=O)O,outcome,[10],inactive
same,outcome,[11],inactive
same,outcome,[12],inactive
same,outcome,[14],inactive
same,outcome,[16],inactive
O=C(C1CCCCC1)N1CC(=O)N2CCc3ccccc3C2C1 (configuration not stated),outcome,[16],inactive
CCOC(=O)c1ccccc1,outcome,[17],inactive
same,outcome,[10],inactive
same,outcome,[11],inactive
same,outcome,[12],inactive
same,outcome,[13],inactive
same,outcome,[14],inactive
same,outcome,[15],inactive
COc1ccc(C(=O)c2ccccc2O)c(O)c1,outcome,[1],inactive
same,outcome,[18],inactive
same,outcome,[2],inactive
same,outcome,[3],inactive
same,outcome,[4],inactive
same,outcome,[5],inactive
same,outcome,[6],inactive
same,outcome,[7],inactive
same,outcome,[8],inactive
same,outcome,"CD69, CD69 (gene 969)",inactive
CCCCCCCCCCCCSC#N,AC50,[9],6.16 µM (active)
CC(=O)CC(=O)OC(C)(C)C,outcome,[9],inactive
CC(=O)OC(C)(C)Cc1ccccc1,outcome,[14],inactive
same,outcome,[15],inactive
Nc1nc(N)c2nc(-c3ccccc3)c(N)nc2n1,outcome,[9],inactive
CCCCC(CC)COC(=O)C=Cc1ccc(OC)cc1 (configuration not stated),outcome,[16],inactive
same,outcome,[2],inactive
same,outcome,[3],inactive
same,outcome,[4],inactive
same,outcome,[5],inactive
same,outcome,[6],inactive
same,outcome,[7],inactive
same,outcome,[8],inactive
same,AC50,"CD69, CD69 (gene 969)",15.4 µM (active) and 23.4 µM (active)
Cc1c(C(N)=O)cc([N+](=O)[O-])cc1[N+](=O)[O-],outcome,[1],inactive
same,outcome,[18],inactive
same,outcome,[2],inactive
same,outcome,[3],inactive
same,outcome,[4],inactive
same,AC50,[5],32.7 µM (active) and 30.5 µM (active)
same,outcome,[6],inactive
same,outcome,[7],inactive
same,outcome,[8],inactive
same,outcome,"CD69, CD69 (gene 969)",inactive
C1CN(CCOCCN2CCOCC2)CCO1,AC50,[1],0.003 µM (active)
same,outcome,[18],inactive
same,outcome,[2],inactive
same,outcome,[3],inactive
same,outcome,[4],inactive
same,outcome,[5],inactive
same,outcome,[6],inactive
same,outcome,[7],inactive
same,outcome,[8],inactive
same,outcome,"CD69, CD69 (gene 969)",inactive
CCCCC(CC)COC(=O)CS (configuration not stated),outcome,[19],inactive
same,AC50,[12],16 µM (active)
Nc1nnc(-c2ccc([N+](=O)[O-])o2)o1,outcome,[17],inactive
O=C1NC(=O)C2CC=CCC12 (configuration not stated),outcome,[10],inactive
same,outcome,[11],inactive
same,outcome,[12],inactive
same,outcome,[14],inactive
same,outcome,[15],inactive
CCCCCCCCCCCCCCCCCC[N+](C)(C)C,outcome,[17],inactive
same,AC50,[19],15.4 µM (active)
COc1ccc2ccccc2c1,outcome,[17],inactive
CC(C)C1OCCN1CCOC(=O)NCCCCCCNC(=O)OCCN1CCOC1C(C)C (configuration not stated),outcome,[1],inactive
same,outcome,[18],inactive
same,outcome,[2],inactive
same,outcome,[3],inactive
same,outcome,[4],inactive
same,outcome,[5],inactive
same,outcome,[6],inactive
same,outcome,[7],inactive
same,outcome,[8],inactive
same,outcome,"CD69, CD69 (gene 969)",inactive
CCCCCCCCCCCCCC,outcome,[19],inactive
same,outcome,[16],inactive
Cc1oc(C)c(C(=O)Nc2ccccc2)c1C,outcome,[9],inactive
